This is a sample that favours compounds with a hit; in the whole collection about 5.9% have one here.
rCAG binder: binders of r(CAG) RNA repeats, primary screen, biochemical, fluorescence. r(CAG) RNA repeat, TO-PRO-1 dye displacement fluorescence. inhibition, % at 3 µM. 370,000 tested, 1.3% active;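 active means inhibition above the plate cutoff, the mean of all test compounds on that plate plus 3 SD, cut at about 35% in these data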;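 further: 0% = DMSO alone and 100% = 100 µM mitoxantrone as full dye displacement; higher means more dye released from RNA so lower well fluorescence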
LANA-H2A inh: blockers of LANA interaction with H2A/H2B – biochemical, FP readout, HTS, primary screen; AID 2629, 2010; 320,000 tested, 0.6% active; Protein LANA1 (Human herpesvirus 8 type P (isolate GK18)), Q9QR71; inhibition, % (concentration not given with the values); cell-free LANA-H2A/H2B peptide, fluorescence polarization; in the data active means inhibition mostly above about 10%, no sharp cut-off; inactive means mostly below about 6.7%
PRMT1 inh: PRMT1 methyltransferase inhibitors, primary screen, biochemical, fluorescence polarization | Protein arginine N-methyltransferase 1 (Homo sapiens), Q99873 | recombinant PRMT1, activity-based probe fluorescence polarization | inhibition, % at 2.79 µM | 370,000 tested, 1.3% active;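 active means inhibition above about 21% made by adding two undisclosed values, limit read from the data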
Target sequence (Q99873 whole entry, looked up): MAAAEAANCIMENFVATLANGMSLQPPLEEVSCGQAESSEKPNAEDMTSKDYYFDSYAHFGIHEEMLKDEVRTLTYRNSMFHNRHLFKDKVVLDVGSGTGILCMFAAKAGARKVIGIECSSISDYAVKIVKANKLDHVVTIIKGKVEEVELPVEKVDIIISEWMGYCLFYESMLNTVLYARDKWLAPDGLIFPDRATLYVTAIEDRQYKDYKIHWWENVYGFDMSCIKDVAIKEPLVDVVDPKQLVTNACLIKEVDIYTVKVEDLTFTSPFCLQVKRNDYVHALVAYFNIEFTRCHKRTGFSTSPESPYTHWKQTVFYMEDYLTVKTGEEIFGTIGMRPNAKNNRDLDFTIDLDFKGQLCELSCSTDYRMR
ALR inh: inhibitors of human ALR sulfhydryl oxidase, primary screen, biochemical, H2O2 detection, HRP-luminol luminescence, single point | FAD-linked sulfhydryl oxidase ALR (Homo sapiens), P55789 | inhibition, % (test concentration not listed) | AID 485317, 2010 | purified ALR, DTT oxidation | 290,000 tested, 3.8% active;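 active means mean replicate inhibition above about 79%, with every replicate also reaching it, limit read from the data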
Target sequence (P55789 whole entry, looked up): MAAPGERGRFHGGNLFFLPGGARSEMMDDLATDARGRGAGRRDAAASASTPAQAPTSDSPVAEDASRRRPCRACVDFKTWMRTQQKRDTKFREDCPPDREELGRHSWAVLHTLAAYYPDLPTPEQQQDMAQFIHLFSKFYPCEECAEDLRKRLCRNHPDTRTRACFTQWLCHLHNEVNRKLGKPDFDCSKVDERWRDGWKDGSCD
Rtt109 HAT inh: inhibitors of C. albicans Rtt109/Vps75 HAT, primary screen, biochemical, ThioGlo CoA-SH fluorescence, plate reader. purified Rtt109/Vps75, 4 h. inhibition, % at 34.9 µM. 330,000 tested, 0.16% active. AID 540336, 2011. Histone acetyltransferase RTT109 (Candida albicans (strain SC5314 / ATCC MYA-2876)), …;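 active means inhibition of at least 50% in every replicate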
ABHD5 PLIN5 PPI: ABHD5-PLIN5 interaction inhibitors, primary screen, cell lysate, split luciferase complementation, luminescence; Split G. princeps luciferase complementation, 4 h; AID 602281, 2012; 360,000 tested, 0.78% active; inhibition, % at 4 µM; Perilipin-5 (Homo sapiens) + 1-acylglycerol-3-phosphate O-acyltransferase ABHD5 (Homo …;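 active means inhibition above the mean inhibition across every tested compound plus 3 SD, cut at about 22% in these data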;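 further: 0% = DMSO only wells and the 100% control is not disclosed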
An asterisk follows results filed as active; i = inactive; u = inconclusive; x = no result given; + = active, no number.

SMILES	rCAG binder	LANA-H2A inh	PRMT1 inh	ALR inh	Rtt109 HAT inh	ABHD5 PLIN5 PPI
O=C(CC1CC2CCC1C2)N1CCN(S(=O)(=O)c2ccccc2F)CC1 (stereo not given)	0	3	-4	-18	-3	-3
COc1ccc(N=c2sc3ccccc3n2C)cc1	-5	5	0	98*	7	-3
COc1ccc(-c2n[nH]c(=S)n2CC(C)C)cc1	2	-1	3	88*	2	-4
O=C1NN(c2ccccc2)C(=O)/C1=C/c1cccs1	24	-1	4	-1	x	x
CC1CCC/C(=C\Nc2ccc(O)cc2)C1=O (stereo not given)	6	-3	15	99*	7	-17
Fc1cccc(/C=N/Nc2nccnc2Cl)c1	-3	0	0	13	2	0
O=C(O)CC1S/C(=N/N=C/c2ccc(-c3ccccc3[N+](=O)[O-])o2)NC1=O (stereo not given)	18	-1	18	98*	18	-49
COC(=O)[C@]1(Cc2ccccc2)NC=C(C(=O)c2ccc(F)cc2)[C@@H]1c1ccccc1	2	x	1	x	x	x
Cc1cc(-c2csc(N)n2)c(C)n1Cc1ccco1	18	-1	16	-3	16	23*
O=C(OCC(=O)N1CCN(c2ccc(F)cc2)CC1)c1cnc2ccccc2n1	-1	1	1	-6	-3	0
N#C/C(=N/Nc1ccc(OC(F)(F)F)cc1)C(N)=S	15	-2	-6	57	1	4
COc1cccc(/C=C2\SC(=O)N(CC(=O)NCCCn3ccnc3)C2=O)c1	-3	-3	17	99*	24	9
O=C(CCCN1CCOCC1)c1ccc2c(c1)OCCO2	-1	-1	-1	-9	x	2
CCCSc1nnc(-c2ccco2)n1C	3	x	2	x	x	x
CCOc1ccc2noc3c2c1C(=O)c1ccccc1-3	i	44*	150*	-18	-7	-3
Cc1ccc(C(=O)OCC(=O)c2c[nH]c3ccccc23)cc1NC(=O)c1ccco1	15	+	0	-5	17	2
CC1C(=O)N(Cc2cn(Cc3ccco3)nn2)CCS(=O)(=O)N1Cc1ccc(-c2ccccc2C(F)(F)F)cc1 (stereo not given)	11	x	6	x	x	7
Cc1ccc(NC(NC(=O)c2cccs2)C(Cl)(Cl)Cl)cc1 (stereo not given)	1	2	1	98*	-9	-5
Cc1ccc(S(=O)(=O)N2CCOCC2)cc1C(=O)NCc1ccccn1	0	x	2	x	-3	-9
CCSC(=Nc1ccccc1)C1=C(O)COC1=O	-2	2	1	-17	1	-3
COc1ccc2cc(CN(CCc3ccccc3)Cc3nnnn3Cc3ccco3)c(=O)[nH]c2c1	9	-7	22*	x	-1	22*
CCOC(=O)[C@@]12CCCC3=C1N(CCC3)C(=O)[C@H]2CC(=O)NCCCN1CCCC1=O	0	x	2	x	x	x
Cc1ccc(S(=O)(=O)Nc2ccc(O)c3cccnc23)cc1	12	-2	21*	95*	128*	-3
Cc1ccc(NC(=S)Nc2ccc3[nH]c(=O)[nH]c3c2)cc1	-1	0	1	99*	-14	0
COCCCNC(=S)N/N=C/c1ccc(O)cc1	-2	-6	-1	99*	-1	-1
SMILES	rCAG binder	LANA-H2A inh	PRMT1 inh	ALR inh	Rtt109 HAT inh	ABHD5 PLIN5 PPI
Cc1oc(-c2ccccc2F)nc1CS(=O)CC(=O)NCc1ccc2c(c1)OCO2 (stereo not given)	7	2	4	99*	-4	-5
COc1cccc(NC(=S)NC(=O)/C=C/c2ccc(F)cc2)c1	1	-2	-2	-4	15	-6
CCc1nnc(SCC(=O)Nc2ccc(C(C)=O)cc2)nc1CC	5	1	3	99*	12	1
CNC(=S)N/N=C/c1c(C)nn(-c2ccccc2)c1Cl	4	0	1	18	2	2
CCOC(=O)c1ccc(NC(=O)CCCN2C(=O)NC3(CCCC3)C2=O)cc1	1	12*	0	x	6	-3
CC(=O)Nc1cccc(NC(=O)CSc2ccc(-c3ccco3)nn2)c1	7	-1	16	u	2	2
CN1C(=O)c2ccccc2NC(=O)[C@]12O[C@@H]2c1cccc(O)c1	9	1	7	99*	1	-3
CCc1cccc(C)c1NC(=O)C1CCN(c2nn3c(=O)cc(C)nc3s2)CC1	-4	-13	-4	-11	-3	2
CC1(c2nnnn2-c2ccc3c(c2)OCCO3)CCC(=O)N1CCc1ccccc1F (stereo not given)	0	x	2	x	x	3
Cc1ccc2nc(CCc3ccc(N)cc3)[nH]c2c1	7	0	0	99*	0	9
C=CCN(CC=C)Cc1cc(=O)oc2cc(C)c(Cl)cc12	3	x	-6	x	x	-6
Cn1c(CC(=O)Nc2ccccc2F)nnc1SCC(=O)NC1=NCCS1	1	-5	7	x	-2	-2
Cc1noc(C)c1C(=O)N1CCN(c2ccccc2O)CC1	4	5	1	99*	0	-2
CCOC(=O)/C(C#N)=C\c1ccc(O)c(OC)c1	1	-1	4	99*	x	-2
NC(=O)C1CCN(c2nc(-c3ccc4occc(=O)c4c3)cs2)CC1	10	4	3	99*	0	-6
COc1ccccc1CNC(=O)CSc1ccc(-c2cccc([N+](=O)[O-])c2)nn1	-3	1	0	84*	0	-2
Cc1cccc(-n2c(C)n[nH]c2=S)c1	-4	-10	-2	-5	2	-5
Cc1ccccc1-c1nc(CS(=O)(=O)CC(=O)NCc2ccco2)c(C)o1	-1	-2	7	-17	-6	-1
COc1ccc(N(C(C)=O)S(=O)(=O)c2cccs2)cc1	-2	3	-2	-4	-21	-4
CN(C)CC(=O)N[C@@H]1C[C@@H]2O[C@@H](CO)CC[C@@H]2O[C@@H]1CCc1ccc(C#Cc2ccccc2)cc1	6	x	1	x	x	x
Nc1ccc(-c2nc3ccc(C(=O)O)cc3s2)cc1	8	-12	-2	99*	5	1
COc1ccc(C(=O)N2CCN(c3ccc(F)cc3)CC2)cc1S(=O)(=O)NC1CC1	2	2	1	24	-3	-9
CSc1ccc(C(c2c(C)[nH][nH]c2=O)c2c(C)[nH][nH]c2=O)cc1	8	2	-2	-46	6	-14
CCOC(=O)c1cccc(N2C(=O)Nc3ccccc3N2O)c1	-2	1	-3	-4	x	6
Cc1ccc(-n2c(N)c(C(=O)N3CCOCC3)sc2=S)cc1	0	-1	8	-4	6	-2
